# Data from ChEMBL document CHEMBL3988442, “University of Dundee, Small-Polar-MMV Screening Library” (2021).
# Where “and” joins values, the source holds several entries; their conditions need not be identical. Identical values can stand only once. For part of these data: Potency and affinity values are given separately.
# Tests used:
# Design in all cases: scale not given: direction of the effect not stated beside the values
# [1] = target: Protein translocase subunit SecA (Escherichia coli (strain K12)) (UniProt P10408); assay: Assay to Identify E. coli SecA ATPase Inhibitors; format: functional; details: 30 µM
# [2] = target: T1, Ubiquitin-activating enzyme e1, putative (Leishmania donovani (strain BPK282A1)) (UniProt E9BSI1); assay: Leishmania donovani Ubiquitin Activating Enzyme (LdE1); format: functional; details: 30 µM
# T1 sequence (whole entry): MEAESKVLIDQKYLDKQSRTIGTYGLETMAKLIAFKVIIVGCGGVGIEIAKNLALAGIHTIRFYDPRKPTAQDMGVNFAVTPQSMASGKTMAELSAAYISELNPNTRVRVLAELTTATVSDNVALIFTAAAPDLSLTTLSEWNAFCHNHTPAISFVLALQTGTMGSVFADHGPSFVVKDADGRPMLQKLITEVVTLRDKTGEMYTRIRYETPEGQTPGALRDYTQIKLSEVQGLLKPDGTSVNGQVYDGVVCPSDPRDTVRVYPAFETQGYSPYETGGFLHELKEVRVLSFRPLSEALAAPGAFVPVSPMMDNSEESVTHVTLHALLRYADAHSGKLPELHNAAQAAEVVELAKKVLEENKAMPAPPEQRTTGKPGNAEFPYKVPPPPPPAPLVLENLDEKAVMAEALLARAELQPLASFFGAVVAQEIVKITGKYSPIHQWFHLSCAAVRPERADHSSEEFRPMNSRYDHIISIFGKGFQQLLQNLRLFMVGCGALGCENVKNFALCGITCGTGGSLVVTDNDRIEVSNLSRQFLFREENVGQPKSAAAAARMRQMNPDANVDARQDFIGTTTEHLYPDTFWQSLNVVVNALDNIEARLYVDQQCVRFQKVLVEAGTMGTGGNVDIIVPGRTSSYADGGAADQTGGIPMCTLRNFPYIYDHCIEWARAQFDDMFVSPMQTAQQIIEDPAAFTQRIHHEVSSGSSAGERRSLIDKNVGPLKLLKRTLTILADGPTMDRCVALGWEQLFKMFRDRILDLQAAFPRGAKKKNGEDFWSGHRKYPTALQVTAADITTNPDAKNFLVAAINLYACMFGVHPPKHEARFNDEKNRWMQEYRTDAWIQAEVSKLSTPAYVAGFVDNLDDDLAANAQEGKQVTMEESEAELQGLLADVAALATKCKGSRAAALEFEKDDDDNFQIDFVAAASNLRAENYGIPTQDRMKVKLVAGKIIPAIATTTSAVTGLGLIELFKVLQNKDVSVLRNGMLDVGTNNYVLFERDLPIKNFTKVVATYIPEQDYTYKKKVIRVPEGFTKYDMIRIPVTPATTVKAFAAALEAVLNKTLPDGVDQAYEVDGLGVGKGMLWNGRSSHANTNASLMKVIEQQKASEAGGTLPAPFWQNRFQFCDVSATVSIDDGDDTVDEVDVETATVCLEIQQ
# [3] = target: Sialic acid-binding Ig-like lectin 9 (Homo sapiens) (UniProt Q9Y336); assay: Hs-Siglec9 ALPHAscreen SOP 20170721; details: 10 µM
# Trypanosoma cruzi = assay: Trypanosoma cruzi phosphomannomutase and mannose-1-phosphate guanylyltransferase assay; format: functional; details: 10 µM
# [4] = target: T2, Arginase-2, mitochondrial (Homo sapiens) (UniProt P78540); assay: in vitro enzyme assay to detect the production of urea directly proportional to the activity of Arginase II; format: functional; note: in the data most compounds retested in dose-response had high values
# T2 sequence (whole entry): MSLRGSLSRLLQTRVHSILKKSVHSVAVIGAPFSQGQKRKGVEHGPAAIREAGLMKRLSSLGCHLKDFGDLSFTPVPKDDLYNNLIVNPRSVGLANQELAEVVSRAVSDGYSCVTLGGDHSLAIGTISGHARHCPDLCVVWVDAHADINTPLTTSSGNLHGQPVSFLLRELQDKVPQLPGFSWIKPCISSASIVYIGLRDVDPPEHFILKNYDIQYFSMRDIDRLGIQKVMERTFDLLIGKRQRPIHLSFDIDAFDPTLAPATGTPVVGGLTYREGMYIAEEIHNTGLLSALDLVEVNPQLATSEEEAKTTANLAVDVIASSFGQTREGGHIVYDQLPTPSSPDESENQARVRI
# [5] = target: T3, Proteasome subunit beta (Trypanosoma cruzi) (UniProt O96673); assay: Trypanosoma cruzi proteasome chymotrypsin-like activity (TcProtChymo) assay.; note: in the data most compounds retested in dose-response had high values; format: functional; details: 9.37 µM
# T3 sequence (whole entry): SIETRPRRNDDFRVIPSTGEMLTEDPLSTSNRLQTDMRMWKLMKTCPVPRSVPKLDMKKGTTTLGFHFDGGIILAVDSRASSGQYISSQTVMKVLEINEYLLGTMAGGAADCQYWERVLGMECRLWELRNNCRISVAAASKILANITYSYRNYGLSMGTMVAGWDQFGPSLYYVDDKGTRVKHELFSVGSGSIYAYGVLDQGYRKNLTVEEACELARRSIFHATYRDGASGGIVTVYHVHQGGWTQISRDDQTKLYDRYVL
# Homo sapiens = organism: Homo sapiens; assay: To identify inhibition of the IFN signalling (Jak-Stat) pathway via expression of an eGFP reporter gene under the control of an IFN-stimulated response element (ISRE) containing MxA promoter.; format: functional; details: 30 µM
# [6] = target: T4, Tyrosyl-tRNA synthetase, putative (Trypanosoma cruzi (strain CL Brener)) (UniProt Q4DSP6); assay: Trypanosoma cruzi tyrosyl tRNA synthetase (TcYRS) _High Tyrosine SOP; format: functional; details: 30 µM; note: in the data most compounds retested in dose-response had high values
# T4 sequence (whole entry): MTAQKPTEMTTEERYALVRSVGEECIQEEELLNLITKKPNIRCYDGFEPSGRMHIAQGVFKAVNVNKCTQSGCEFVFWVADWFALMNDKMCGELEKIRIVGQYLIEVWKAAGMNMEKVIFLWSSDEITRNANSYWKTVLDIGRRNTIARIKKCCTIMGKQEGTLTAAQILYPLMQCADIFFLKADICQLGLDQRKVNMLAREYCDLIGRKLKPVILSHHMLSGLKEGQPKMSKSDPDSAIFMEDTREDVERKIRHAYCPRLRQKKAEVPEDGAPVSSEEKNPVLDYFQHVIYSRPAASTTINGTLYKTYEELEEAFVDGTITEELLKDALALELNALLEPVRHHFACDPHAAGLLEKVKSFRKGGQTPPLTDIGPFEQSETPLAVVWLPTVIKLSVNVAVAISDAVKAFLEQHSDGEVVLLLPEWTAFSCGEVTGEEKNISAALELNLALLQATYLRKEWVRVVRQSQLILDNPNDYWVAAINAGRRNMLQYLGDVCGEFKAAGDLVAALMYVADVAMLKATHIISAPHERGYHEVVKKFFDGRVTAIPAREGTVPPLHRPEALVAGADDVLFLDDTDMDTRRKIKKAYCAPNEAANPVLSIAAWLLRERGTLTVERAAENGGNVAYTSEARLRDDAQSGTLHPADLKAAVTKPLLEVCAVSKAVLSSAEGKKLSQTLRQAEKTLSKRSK
# [7] = target: T4, Tyrosyl-tRNA synthetase, putative (Trypanosoma cruzi (strain CL Brener)); assay: Trypanosoma cruzi tyrosyl tRNA synthetase (TcYRS) SOP; format: functional; details: 30 µM
# [8] = target: Chromo domain-containing protein 1 (Saccharomyces cerevisiae (strain ATCC 204508 / S288c) (Baker's yeast)) (UniProt P32657); assay: ScCHD-1 Enzyme Inhibition Assay; format: functional; details: 30 µM; note: in the data most compounds retested in dose-response had high values
# [9] = target: AMP-activated protein kinase, AMPK (Homo sapiens) (UniProt P54646+O43741+P54619+Q9UGJ0+Q9Y478+Q13131+Q9UGI9); assay: AMP-dependent Kinase enzyme assay. An in vitro enzyme assay that detects ADP turnover that is directly proportional to AMPK activity. This uses naive AMPK that is activated during the assay with MK-8722; format: functional; details: 30 µM
# N/A = assay: Trypanosoma cruzi proteasome luciferase counter-screen; format: functional; details: 9.37 µM
# Sequence of Protein translocase subunit SecA (Escherichia coli (strain K12)) (P10408 whole entry): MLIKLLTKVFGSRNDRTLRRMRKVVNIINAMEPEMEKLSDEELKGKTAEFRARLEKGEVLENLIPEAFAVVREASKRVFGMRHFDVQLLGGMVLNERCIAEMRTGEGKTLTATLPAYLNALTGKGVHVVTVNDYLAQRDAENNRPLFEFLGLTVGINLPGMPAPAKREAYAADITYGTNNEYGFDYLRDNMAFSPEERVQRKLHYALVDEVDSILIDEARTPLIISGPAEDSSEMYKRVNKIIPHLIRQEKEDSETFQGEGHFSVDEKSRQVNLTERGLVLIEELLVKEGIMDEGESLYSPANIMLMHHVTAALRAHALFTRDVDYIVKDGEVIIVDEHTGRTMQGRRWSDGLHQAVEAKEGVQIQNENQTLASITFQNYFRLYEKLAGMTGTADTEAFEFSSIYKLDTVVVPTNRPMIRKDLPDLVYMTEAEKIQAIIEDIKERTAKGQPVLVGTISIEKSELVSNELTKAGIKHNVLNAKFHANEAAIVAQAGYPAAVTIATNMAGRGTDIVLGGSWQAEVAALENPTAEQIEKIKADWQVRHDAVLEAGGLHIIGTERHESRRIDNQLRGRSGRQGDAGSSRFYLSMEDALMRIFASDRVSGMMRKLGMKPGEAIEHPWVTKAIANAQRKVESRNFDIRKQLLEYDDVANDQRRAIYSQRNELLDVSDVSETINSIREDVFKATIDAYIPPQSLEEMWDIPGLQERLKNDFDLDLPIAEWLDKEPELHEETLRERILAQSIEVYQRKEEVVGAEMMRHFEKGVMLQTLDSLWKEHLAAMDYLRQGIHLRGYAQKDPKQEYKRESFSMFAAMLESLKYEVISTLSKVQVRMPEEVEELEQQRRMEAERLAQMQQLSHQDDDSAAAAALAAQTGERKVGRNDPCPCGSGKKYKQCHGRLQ
# Sequence of Sialic acid-binding Ig-like lectin 9 (Homo sapiens) (Q9Y336 whole entry): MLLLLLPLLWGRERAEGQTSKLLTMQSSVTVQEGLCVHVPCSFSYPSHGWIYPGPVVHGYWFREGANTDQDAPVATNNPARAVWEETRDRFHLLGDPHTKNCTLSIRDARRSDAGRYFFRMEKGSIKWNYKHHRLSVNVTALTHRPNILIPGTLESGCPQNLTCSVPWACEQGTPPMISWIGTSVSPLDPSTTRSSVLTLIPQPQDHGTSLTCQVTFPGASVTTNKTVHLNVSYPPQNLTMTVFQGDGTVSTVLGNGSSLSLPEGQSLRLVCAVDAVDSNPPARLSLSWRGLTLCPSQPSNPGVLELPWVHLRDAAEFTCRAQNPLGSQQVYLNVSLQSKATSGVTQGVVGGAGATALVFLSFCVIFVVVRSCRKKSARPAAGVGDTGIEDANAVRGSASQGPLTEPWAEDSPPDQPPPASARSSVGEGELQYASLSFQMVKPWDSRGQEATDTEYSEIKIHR
# Sequence of Chromo domain-containing protein 1 (Saccharomyces cerevisiae (strain ATCC 204508 / S288c) (Baker's yeast)) (P32657 whole entry, the tested form may be a part): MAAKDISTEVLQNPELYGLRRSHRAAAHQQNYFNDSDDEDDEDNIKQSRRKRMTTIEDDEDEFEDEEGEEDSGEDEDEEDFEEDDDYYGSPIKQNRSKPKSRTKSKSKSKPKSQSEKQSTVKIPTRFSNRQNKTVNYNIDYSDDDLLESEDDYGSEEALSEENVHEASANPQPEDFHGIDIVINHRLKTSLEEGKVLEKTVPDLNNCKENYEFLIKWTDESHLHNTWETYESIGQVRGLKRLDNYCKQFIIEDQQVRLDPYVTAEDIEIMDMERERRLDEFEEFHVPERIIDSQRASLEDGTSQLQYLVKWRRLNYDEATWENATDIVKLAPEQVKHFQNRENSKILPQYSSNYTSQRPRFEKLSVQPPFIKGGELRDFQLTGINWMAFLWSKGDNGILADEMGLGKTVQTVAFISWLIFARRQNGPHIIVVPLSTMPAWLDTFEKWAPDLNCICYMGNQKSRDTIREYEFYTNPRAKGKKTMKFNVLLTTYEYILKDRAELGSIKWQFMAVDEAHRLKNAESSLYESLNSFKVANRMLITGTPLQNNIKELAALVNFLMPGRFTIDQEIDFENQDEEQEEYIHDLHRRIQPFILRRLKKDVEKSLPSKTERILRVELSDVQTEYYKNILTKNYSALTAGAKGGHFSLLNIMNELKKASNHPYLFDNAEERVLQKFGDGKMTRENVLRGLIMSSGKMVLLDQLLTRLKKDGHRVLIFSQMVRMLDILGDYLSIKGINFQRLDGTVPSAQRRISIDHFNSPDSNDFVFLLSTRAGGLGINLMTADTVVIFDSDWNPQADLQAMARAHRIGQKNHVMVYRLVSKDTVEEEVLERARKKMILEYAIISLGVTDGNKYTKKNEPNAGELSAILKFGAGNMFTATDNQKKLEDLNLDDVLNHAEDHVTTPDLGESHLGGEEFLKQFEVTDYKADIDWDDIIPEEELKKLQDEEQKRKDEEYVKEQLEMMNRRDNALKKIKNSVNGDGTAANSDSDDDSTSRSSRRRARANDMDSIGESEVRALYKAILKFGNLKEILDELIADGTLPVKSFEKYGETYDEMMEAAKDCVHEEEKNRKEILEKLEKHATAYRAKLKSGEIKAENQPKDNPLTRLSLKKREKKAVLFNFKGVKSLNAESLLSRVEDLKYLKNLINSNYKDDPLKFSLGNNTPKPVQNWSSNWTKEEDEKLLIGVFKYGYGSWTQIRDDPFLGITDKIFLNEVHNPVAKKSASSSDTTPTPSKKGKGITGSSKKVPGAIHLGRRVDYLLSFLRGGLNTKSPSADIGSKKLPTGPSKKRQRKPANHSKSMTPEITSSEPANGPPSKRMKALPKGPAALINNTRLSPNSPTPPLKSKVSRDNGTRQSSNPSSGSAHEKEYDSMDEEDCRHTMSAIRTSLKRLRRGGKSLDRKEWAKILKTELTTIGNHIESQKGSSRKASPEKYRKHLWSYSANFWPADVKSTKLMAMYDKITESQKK
Structure (SMILES),Percent Effect [1] [%],Percent Effect [2] [%],Percent Effect [3] [%],Percent Effect (Trypanosoma cruzi) [%],Percent Effect ([4]; 30 µM) [%],Percent Effect ([4]; 33.3 µM) [%],Percent Effect [5],Percent Effect (Homo sapiens) [%],Percent Effect [6] [%],Percent Effect [7] [%],Percent Effect [8] [%],Percent Effect [9] [%],Percent Effect (N/A)
Cc1ccc(C)c(C(C(=O)O)N2CCCN(Cc3ccccn3)CC2)c1 (stereo unspecified),-6.39,5.41,1.19,-2.23,0.54,4.54,16.3%,23.2,6.92,14.6,-4.84,,
CN(CC(F)(F)F)C(=O)C1CSCN1C(=O)OC(C)(C)C (stereo unspecified),-2.64,2.74,-3.23,-3.33,,2.27,11.9%,2.3,1.07,7.5,-1.01,-4.74,
CCOc1ccc(CN2CCN(C(=O)c3ccc(C)n3C)CC2)cc1,-2.75,5.33,3.18,1.41,,-4.43,12.1%,8.63,6.84,15.4,-10.5,,
COc1ccc2c(c1)OCC(CNC(=O)c1ccc(=O)n(C)c1)C2 (stereo unspecified),-9.07,-2.7,20.7,5.72,-5.95,17.8,12.5%,9.66,4.79,9.76,0.784,,
Cc1nc(C)n(CC2CCCN2Cc2nc(N)c3ccccc3n2)n1 (stereo unspecified),-1.49,21.3,-3.38,3.81,,-3.1,16.4% and 18.4% and 30.6%,8.71,6.84,15.4,-17.8,,8.36% and 7.38%
O=C(NCCCN1CCOCC1)c1ccn(-c2ccc3ccccn23)n1,-0.779,6.49,1.13,-2.43,,-4.05,30.3% and 30.6% and 42.5%,5.6,8.95,7.69,1.74,,15% and 12%
CC(C)CCCNC(=O)Nc1ccc(F)c(C(N)=O)c1,-0.324,23.4,0.112,2.61,,-6.76,12.3%,14.9,6.86,30.6,-10.9,,
O=C(O)c1ccc2ccc(N3CCN(CC4CC4)CC3)n2c1,-3.4,14.3,1.31,3.38,,2.74,9.7%,7.8,18.4,12.5,-4.22,,
CN(C)C(=O)CN1CCCCC1c1nc(N)ncc1-c1cccc(F)c1 (stereo unspecified),-4.39,21.3,-10.4,5.12,,-4.43,17.9%,6.49,4.25,14.1,-4.14,1.75,
